This note sets out measurements from ChEMBL document CHEMBL3433997, “St. Jude Leishmania screening dataset” (2016).

Common to all, as to type: functional
Assay [1] has as its target Solute carrier family 2, facilitated glucose transporter member 1 (Homo sapiens) (UniProt P11166). Put plainly: ST_JUDE_LEISH: Cytotoxicity at 2uM final concentration against transgenic Leishmania Mexicana promastigotes LmGLUT1 that are glucose transport deficient and complemented with the human glucose transporter GLUT1. Activity is measured by DNA content using SYBR green in vitro.

In assay [2] the target is Hexose transporter 1 (Plasmodium falciparum) (UniProt O97467). Put plainly: ST_JUDE_LEISH: Cytotoxicity at 2uM final concentration against transgenic Leishmania Mexicana promastigotes LmPfHT that are glucose transport deficient and complemented with the Plasmodium falciparum hexose transporter. Activity is measured by DNA content using SYBR green in vitro.
For assay [3], the target named is Glucose transporter (Leishmania mexicana) (UniProt O61059). Put plainly: ST_JUDE_LEISH: Cytotoxicity at 2uM final concentration against transgenic Leishmania Mexicana promastigotes LmGT2 that are glucose transport deficient and complemented with the L. Mexicana glucose transporter 2. Activity is measured by DNA content using SYBR green in vitro.

Solute carrier family 2, facilitated glucose transporter member 1 (Homo sapiens), sequence (P11166 whole entry): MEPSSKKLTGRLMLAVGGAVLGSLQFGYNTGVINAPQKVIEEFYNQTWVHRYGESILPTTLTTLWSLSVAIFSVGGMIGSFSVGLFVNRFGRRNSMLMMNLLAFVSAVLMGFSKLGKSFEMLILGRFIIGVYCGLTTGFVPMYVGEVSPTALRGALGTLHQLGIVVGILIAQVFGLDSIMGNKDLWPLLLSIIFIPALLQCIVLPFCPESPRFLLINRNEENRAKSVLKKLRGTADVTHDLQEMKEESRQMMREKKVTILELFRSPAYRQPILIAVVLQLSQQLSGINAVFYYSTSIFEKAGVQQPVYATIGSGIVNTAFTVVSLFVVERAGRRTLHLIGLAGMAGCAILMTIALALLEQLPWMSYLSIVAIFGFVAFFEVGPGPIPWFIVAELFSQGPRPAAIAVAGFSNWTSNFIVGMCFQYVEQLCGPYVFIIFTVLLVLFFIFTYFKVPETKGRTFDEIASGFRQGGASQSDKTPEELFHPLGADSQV

Turning to `Oc1ccc(Cc2cc(Oc3c(I)cc(CCc4ncc[nH]4)cc3I)ccc2O)cc1`, the inhibition in assay [1] is 0.12%; in assay [2], 1.92%; in assay [3], 1.23%.

For `Cc1cccc2nc(-c3ccc(-c4cccc(CNCCNC(=O)c5ccnn5C)c4)s3)[nH]c12`, the inhibition was 3.8% in assay [1], 4.31% in assay [2] and 3.87% in assay [3].

Consider `O=C(Nc1nc(-c2ccccn2)cs1)c1ccc(Br)s1`, for which the inhibition is -1.89% in assay [1], 4.54% in assay [2] and 0.61% in assay [3].

Take `COc1cc(Cc2cnc(N)nc2N)cc(OCCCCC2SC(=O)NC2=O)c1OC` (stereo not drawn): the figures for the inhibition in assay [1], in assay [2] and in assay [3] were 2.3%, 0.84% and 1.34%, respectively.

As for `N#Cc1ccc2c(c1)CN(CCC1CCC(NC(=O)c3cc4ccccc4cc3N)CC1)CC2` (stereo not drawn), the inhibition was 5.84% in assay [1], 5.45% in assay [2] and 3.13% in assay [3].

With `CCN(CC)CCCN(C(=O)Nc1ccc(C#N)cc1)c1nc(-c2ccc(F)cc2)cs1`, the figures for the inhibition in assay [1], in assay [2] and in assay [3] were -0.54%, 2.42% and -0.41%, respectively.

`O=C(c1cccc(Br)c1)N1CCN(c2ccc([N+](=O)[O-])c(NC3CC3)c2)CC1`: the inhibition in assay [1] is 4.9%; in assay [2] it was 4.63%; in assay [3], 1.63%.

On to `COc1cccc(C(=O)Nc2ccc(-c3nc4ccccc4[nH]3)cc2)c1`, for which the inhibition in assay [1] worked out at 3.48%; in assay [2], 1.76%; in assay [3], 0.31%.

For `CCOC(=O)c1cc(C(=O)NCCCCN2CCC(c3ccc(CC)cc3OCC)CC2)ccc1-c1ccc(C(F)(F)F)cc1`, the figures for the inhibition in assay [1], in assay [2] and in assay [3] were 10.1%, 8.59% and 3.34%, respectively.

On to `Cn1cc(C(=O)Nc2cccc(-c3cccc(-c4nc5ccccc5[nH]4)c3)c2)n(C)c1=O`, for which the inhibition was 4.31% in assay [1], 2.7% in assay [2] and 2.54% in assay [3].

For `N#Cc1ccc2c(c1)CN(CCC1CCC(NC(=O)c3cc4cnccc4[nH]3)CC1)CC2` (stereo not drawn), the inhibition in assay [1] stood at 5.36%; in assay [2] it was 3.42%; in assay [3], 3.7%.

For `COc1ccc2ncc(F)c(CCN3CCC(CNC(=O)C(=O)c4c[nH]c5ccccc45)CC3)c2n1`, the inhibition was determined as 6.8% in assay [1], 7.49% in assay [2] and 1.37% in assay [3].

For the compound `CCCNc1nc(NCc2c(C)cccc2C)nc(NC(C)(C)C)n1`, the inhibition in assay [1] turned out to be 6.93%; in assay [2], 8.23%; in assay [3], 1.74%.

In the case of `FC(F)(F)c1ccc2[nH]c(-c3cccc(-c4cccc(CNCCc5ccncc5)c4)c3)nc2c1`, the inhibition in assay [1] is 4.96%; in assay [2] it was 4.69%; in assay [3] it was 5.06%.

As to `Cc1cc(C)cc(-n2c(C)cc(/C=C3\SC(=Nc4ccc(Cl)cc4)NC3=O)c2C)c1`, the inhibition in assay [1] stood at 5.26%; in assay [2], 7.1%; in assay [3], 1.22%.

For `Cc1ccc(-c2csc(C)n2)c(C)c1`, the inhibition in assay [1] came to 1.21%; in assay [2], 2.19%; in assay [3], 2.4%.

Regarding `C=CCOC1OC(COC(c2ccccc2)(c2ccccc2)c2ccccc2)C(OC(C)=O)C(OC(C)=O)C1NC(C)=O` (stereo not drawn), the inhibition turned out to be 1.33% in assay [1], 1.07% in assay [2] and 0.34% in assay [3].

For `CC(C)Oc1ccc(N2CCN(CCCCNC(=O)c3ccc(NC(=O)c4ccc(Cl)cc4)cc3)CC2)c(OC(C)C)c1`, the inhibition in assay [1] is 1.62%; in assay [2] it was 2.05%; in assay [3] it was 1.44%.

Regarding `COc1cc(CCNc2nc(NCc3ccccc3-c3ccccc3)nc(N3CCC(N)CC3)n2)ccc1O`, the inhibition in assay [1] is 4.17%; in assay [2], 0.92%; in assay [3], 2.4%.

On to `COc1ccc(Nc2ncc3c(-c4cccc(NC(=O)c5ccc(N)cc5)c4)c[nH]c3n2)cc1OC`, for which the inhibition in assay [1] came out at 9.74%; in assay [2], 8.84%; in assay [3] it was 7.97%.

Consider `Clc1ccc2c(NCCc3ccccn3)ccnc2c1`, for which the inhibition in assay [1] stood at 6.58%; in assay [2], 6.15%; in assay [3], 6.87%.

For `COc1ccc(CNC2Cc3ccccc3C2)cc1-c1ccc(S(=O)(=O)NCc2cccnc2)s1`, the inhibition was found to be 1.92% in assay [1], 2.48% in assay [2] and 0.3% in assay [3].

Take `O=C(Nc1cccc(-c2ccc(-c3nc4cc(F)ccc4[nH]3)s2)c1)c1cccnc1`: the inhibition in assay [1] came out at 5.68%; in assay [2] it was 4.85%; in assay [3], 3.13%.

Turning to `COc1ccc2nccc(NC(=O)N3CCC(NCc4cc5ccccc5[nH]4)CC3)c2n1`, the inhibition in assay [1] came out at 13.2%; in assay [2] it was 16.9%; in assay [3] it was 2.89%.

Turning to `O=C(/C=C/c1ccc(Cl)c(Cl)c1)NCCCCCCN1CCN(C(=O)Nc2ccc(Cl)c(Cl)c2)CC1`, the inhibition was determined as 2.42% in assay [1], 2.46% in assay [2] and 4.14% in assay [3].

Turning to `CCCN(Cc1ccc(C)cc1)Cc1cc(=O)c2cc(Cl)ccc2[nH]1`, the inhibition in assay [1] came out at 9.14%; in assay [2], 10.5%; in assay [3], 9.04%.

In the case of `CN1CCCN(c2ccnc3cc4c(cc23)N(C(=O)c2ccc(Cl)cc2Cl)CC4)CC1`, the inhibition in assay [1] was -0.4%; in assay [2], 2.07%; in assay [3] it was 0.94%.

Consider `COc1ccc2nccc(N/N=C/c3ccc([N+](=O)[O-])cc3)c2c1`, for which the inhibition in assay [1] is -1.64%; in assay [2], -1.77%; in assay [3], 3.94%.

Take `CCCSc1nc2c(c(=O)n1CCc1ccccc1)C1(CCCC1)Cc1ccccc1-2`: the inhibition in assay [1] was -1.58%; in assay [2], 1.38%; in assay [3], 0.24%.

`Cc1cc(N[C@@H](CC(C)C)C(=O)NCCc2ccccc2)nc(NCC2CCCCC2)n1`: the inhibition in assay [1] amounted to 6.58%; in assay [2] it was 6.23%; in assay [3] it was 3.37%.

For the compound `Cc1ccc(NC(=O)Nc2ccc(Cn3ncc(N4CCCNCC4)c(Cl)c3=O)cc2)cc1`, the values for the inhibition in assay [1], in assay [2] and in assay [3] were 2.01%, 4.54% and 1.32%, respectively.

As for `COc1cc(O)c2c(=O)c(OC)c(-c3cccc(Cl)c3OC3O[C@H](CO)[C@@H](O)[C@H](O)[C@H]3O)oc2c1OC` (stereo partly drawn), the inhibition is 5.21% in assay [1], 4.48% in assay [2] and 4.54% in assay [3].

As to `O=c1ccc2ccc(O)c(O)c2o1`, the figures for the inhibition in assay [1], in assay [2] and in assay [3] were 7.05%, 5% and 4.39%, respectively.

On to `COc1ccc(C2CCN(CCCCNC(=O)c3ccc(NC(=O)c4ccc(Cl)cc4)cc3)CC2)c(OC)c1`, for which the results for the inhibition in assay [1], in assay [2] and in assay [3] were 6.64%, 5.21% and 3.22%, respectively.

With `O=C(/C=C/c1ccc(C(F)(F)F)cc1)NCCCCCN1CCCN(C(=O)Nc2ccc(Cl)c(Cl)c2)CC1`, the figures for the inhibition in assay [1], in assay [2] and in assay [3] were -0.66%, -0.09% and -0.19%, respectively.

Take `COc1cccc(C(=O)Nc2ccc(S(=O)(=O)c3cc4c(cc3OC)CCN(C)CC4)cc2)c1`: the inhibition was 1.6% in assay [1], -0.4% in assay [2] and 1.23% in assay [3].

As usually defined, the inhibition is the change of the read-out against control, counted positive when it falls.
